Results on 13 compounds are retold here after PubChem BioAssay (EPA / NIEHS).

Molecules are shown by their SMILES. Inconclusive results are not listed. The source made the active and inactive calls. How the source made its calls: active means hit-call score of the fitted dose curve at least 0.9, where 1 is the maximum; inconclusive means response in the unintended direction; inactive means score below 0.9.

Sequence of Nucleoli Translocation, AR (gene 367) (P10275 whole entry, looked up, the tested form may be a part): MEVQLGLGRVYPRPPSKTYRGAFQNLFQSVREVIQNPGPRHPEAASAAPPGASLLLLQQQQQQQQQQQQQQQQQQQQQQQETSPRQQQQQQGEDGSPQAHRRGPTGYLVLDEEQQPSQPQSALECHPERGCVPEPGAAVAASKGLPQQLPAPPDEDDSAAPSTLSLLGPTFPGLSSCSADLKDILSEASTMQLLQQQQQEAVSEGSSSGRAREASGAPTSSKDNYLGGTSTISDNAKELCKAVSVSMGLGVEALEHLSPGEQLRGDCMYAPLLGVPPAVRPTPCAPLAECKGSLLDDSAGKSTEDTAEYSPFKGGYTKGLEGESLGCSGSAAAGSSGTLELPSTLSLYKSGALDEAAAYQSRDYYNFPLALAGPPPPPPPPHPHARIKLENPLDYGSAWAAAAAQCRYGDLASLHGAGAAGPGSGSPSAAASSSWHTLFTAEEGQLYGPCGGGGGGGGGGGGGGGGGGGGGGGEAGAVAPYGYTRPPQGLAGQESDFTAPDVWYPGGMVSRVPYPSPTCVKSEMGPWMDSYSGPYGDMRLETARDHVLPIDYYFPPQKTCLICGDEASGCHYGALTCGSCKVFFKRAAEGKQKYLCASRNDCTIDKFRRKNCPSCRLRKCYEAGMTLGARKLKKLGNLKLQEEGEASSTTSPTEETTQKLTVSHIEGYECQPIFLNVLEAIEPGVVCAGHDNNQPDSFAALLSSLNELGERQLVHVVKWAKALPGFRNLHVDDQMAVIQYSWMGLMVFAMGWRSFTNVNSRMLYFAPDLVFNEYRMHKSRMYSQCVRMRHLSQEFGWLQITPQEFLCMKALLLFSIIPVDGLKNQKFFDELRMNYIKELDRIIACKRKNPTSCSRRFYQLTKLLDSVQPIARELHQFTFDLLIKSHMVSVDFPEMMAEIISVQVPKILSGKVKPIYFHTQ

The assay addresses Nucleoli Translocation, AR (gene 367) (UniProt P10275). Kind of assay: UPITT_HCI_U2OS_AR_TIF2_Nucleoli_Antagonist: University of Pittsburgh U2OS Androgen Receptor-Transcriptional Intermediary Factor 2 (AR-TIF2) Antagonism High Content Imaging Assay for Nucleoli Translocation (AID 2283997). The source says: UPITT_AR_TIF2_PPIB is a cell-based, high-content imaging assay that uses U2OS, a human osteosarcoma cell line, expressing a human androgen receptor fused to red fluorescent protein and the coactivator TIF2 fused to green fluorescent protein. UPITT_HCI_U2OS_AR_TIF2_Nucleoli_Antagonist is one of four assay components measured from the UPITT_AR_TIF2_PPIB assay. It is designed to make measurements of red fluorescence localized in the nucleolar region of the cell nucleus as detected with high-content fluorescent imaging.Data from the assay component UPITT_HCI_U2OS_AR_TIF2_Nucleoli_Antagonist was analyzed into 1 assay endpoint. This assay endpoint, UPITT_HCI_U2OS_AR_TIF2_Nucleoli_Antagonist, was analyzed in the positive analysis fitting direction relative to DHT as the baseline of activity. Using a type of binding reporter, measures of receptor for loss-of-signal activity can be used to understand the binding at the pathway-level as it relates to the gene AR.
Daughter plates containing 2 uL of 10 mM compounds in DMSO were prepared and replicated from the 384-well Library of Pharmacologically Active Compounds (LOPAC) master plates using the Bravo outfitted with a 384-well transfer head. Aluminum adhesive plate seals were applied with an Abgene Seal-IT 100 (Rochester, NY) plate sealer, and the plates were stored at -20 C in a Matrical MatriMinistore (Spokane, WA) automated compound storage and retrieval system. For screening, LOPAC daughter plates were withdrawn from -20C storage, thawed to ambient temperature, centrifuged 1-2 min at 50 g, and the plate seals were removed before the transfer of 98 uL of serum-free tissue culture medium (SFM) into wells using the BioTek Microflo liquid handler (BioTek, Winooski, VT) to generate a 200 uM intermediate stock concentration of library compounds (2.0% DMSO). The diluted compounds were mixed by repeated aspiration and dispensation using a 384-well P30 dispensing head on the Evolution P3 (EP3) liquid handling platform (PerkinElmer, Waltham, MA) and then 5 uL of diluted compounds was transferred to the wells of assay plates. In the LOPAC screen, compounds were individually tested at a final concentration of 20 uM (0.2% DMSO). After the diluted compounds had been transferred from the daughter plates to the primary HCS assay plates, aluminum adhesive plate seals were applied and the diluted daughter plates were stored frozen at -20C. To confirm active compounds identified in the primary screen, we withdrew the LOPAC daughter plates containing the 200 uM intermediate concentration of library compounds (2.0% DMSO) from -20C storage, thawed them to ambient temperature, centrifuged them for 1-2 min at 50 g, and removed the plate seals. A work list was generated to direct the Multiprobe Janus liquid handling platform (PerkinElmer) to cherry pick 75 uL from the wells of the diluted daughter plates that were flagged active in the primary screen and to reformat these into a 384-well plate hit confirmation daughter plate. Five microliters of primary HCS active compounds was then transferred into triplicate wells of assay plates using a 384-well P30 dispensing head on the Evolution P3 (EP3) liquid handling platform (PerkinElmer). […] Daughter plates containing 2 uL of the serially diluted compounds in DMSO were prepared and replicated from the 384-well serial dilution master plates using the Bravo outfitted with a 384-well transfer head. Aluminum adhesive plate seals were applied and plates were stored at -20C. […] The ImageXpress Ultra (IXU) platform (Molecular Devices LLC, Sunnyvale, CA) and The ImageXpress Micro (IXM) platform were used for imaging.
For `CC(C)N1C(=O)N(c2ccccc2)CSC1=NC(C)(C)C`, the compound was called inactive.

On to `CCCCC(O)(Cn1cncn1)c1ccc(Cl)cc1Cl` (stereo not drawn), for which the AC50 is 62.7 µM (active). Same read-out and setting: the result for `COP(=S)(OC)SCn1nnc2ccccc2c1=O` reads 31.4 µM (active). Turning to `Cc1cnc(C2=NC(C)(C(C)C)C(=O)N2)c(C(=O)O)c1` (stereo not drawn), the result was inactive. Turning to `COC(=O)c1c(C(F)F)nc(C(F)(F)F)c(C2=NCCS2)c1CC(C)C`, the outcome was inactive. Still for that read-out and setting: the value for `CCOP(=O)(OCC)Oc1nc(Cl)c(Cl)cc1Cl` was “inactive”; that for `COC(=O)N(C(=O)N1CO[C@@]2(C(=O)OC)Cc3cc(Cl)ccc3C2=N1)c1ccc(OC(F)(F)F)cc1` was “inactive”; that for `Clc1cccc(C(Cl)(Cl)Cl)n1` was “inactive”. As for `CC1(C)CCC(=Cc2ccc(Cl)cc2)C1(O)Cn1cncn1` (stereo not drawn), the AC50 was 2.9 µM (active). With `CCCCOCN(C(=O)CCl)c1c(CC)cccc1CC`, the AC50 is 19 µM (active). As to `COCc1cnc(C2=NC(C)(C(C)C)C(=O)N2)c(C(=O)O)c1` (stereo not drawn), the call was inactive.

On to `COc1ccc(-c2ccccc2)cc1NNC(=O)OC(C)C`, for which the result was inactive.

Regarding `CCOc1cc(C(C)(C)C)ccc1C1COC(c2c(F)cccc2F)=N1` (stereo not drawn), the result was inactive.
